PrP UTR inh = inhibition of PrP 5' UTR reporter expression; cell-based PrP 5' UTR mRNA reporter, plate reader; inhibition, % (test concentration not listed); 340,000 compounds, 0.35% hits; in the data active = inhibition above about 52%; note: 0 = median of the neutral control wells
SARS 3CLpro inh-1 = SARS-CoV 3CLpro protease inhibition; 290,000 compounds, 0.14% hits; recombinant SARS-CoV 3CLpro, quenched FRET peptide cleavage; P0C6X7; inhibition, % at 6 µM; in the data active = inhibition above about 12%
PfHsp40 yeast = restores yeast growth despite PfHsp40 toxicity. S. cerevisiae expressing PfHsp40, growth rescue, ATP luminescence. growth rescue, % at 12.5 µM. 340,000 compounds, 0.68% hits; in the data active = growth rescue above about 28%, passing the limit was not always enough; inconclusive = no clear call, values can overlap the other calls;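 note: yeast W303a lacking pdr1 and pdr3 grown in galactose medium; growth measured after three days at 30 °C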
BH1578 lux ind = induces V. cholerae light production without autoinducers | AID 588436 | activation, % at 18.7 µM | V. cholerae BH1578 lux reporter, luminescence, 6 h | 350,000 compounds, 0.16% hits; in the data active = activation mostly above about 9.7%, no sharp cut-off; inconclusive = no clear call, values can overlap the other calls; inactive = mostly below about 3.7%
PrPC TRFRET = reduces human prion protein on the cell surface; P04156; cell surface PrPC, TR-FRET read-out; inhibition, % at 13.8 µM; 370,000 compounds, 0.43% hits; AID 720596; in the data active = inhibition above about 24%; note: 0% = median of the test wells and 100% = reference compound wells
SSB-PriA inh = K. pneumoniae PriA-SSBct interaction inhibition; AlphaScreen SSBct-PriA binding, biotinylated peptide; inhibition, % at 33 µM; 430,000 compounds, 0.6% hits; in the data active = inhibition mostly above about 37%, no sharp cut-off; inactive = mostly below about 20%;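 note: plate controls were negative control peptide for no effect and reference peptide for full effect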
SARS 3CLpro inh-2 = SARS 3CLpro inhibition, confirmation assay; shares compounds with SARS 3CLpro inh-1; QFRET protease activity assay; inhibition, % at 6 µM; 380 compounds, 36% hits; in the data active = inhibition above about 13%
The depositor's hits bear a star; i = inactive; ? = inconclusive; . = no result shown. The list is not random: actives were taken first. Their share in the collection is about 1.6%.

SMILES | PrP UTR inh | SARS 3CLpro inh-1 | PfHsp40 yeast | BH1578 lux ind | PrPC TRFRET | SSB-PriA inh | SARS 3CLpro inh-2
CCCN1CCCc2cc(CCNC(=O)OCC)ccc21 | . | . | . | . | . | 71 | .
Clc1c2ccccc2cc2cccnc12 | . | . | . | . | . | -35 | .
COC(=O)c1ccc(NC(=O)c2ccc(NC(=O)c3ccco3)cc2)cc1 | -19 | 13* | -2 | -8 | -10 | 5 | -1
COc1cccc(OCC(=O)Nc2ccncc2)c1 | -30 | 4 | -2 | -1 | -1 | -4 | .
Cc1ccccc1-c1n[nH]c(=O)o1 | . | . | . | . | . | 1 | .
Cn1cnc2cc(NC(=O)c3ccc(Cl)cc3)ccc21 | -44 | 33* | -1 | 0 | 4 | -16 | 31*
CC(C)NC(=O)C(=O)NCC1CCN(C(C)C)CC1 | . | . | . | . | . | -8 | .
CS(=O)(=O)c1ccc(NC(=O)c2ncc(-c3ccccc3)o2)cc1 | . | . | . | . | . | 8 | .
COc1cccc(C(C(=O)NCC2CCCO2)N(C(=O)Cn2nnc3ccccc32)c2ccc(NC(C)=O)cc2)c1OC (stereo unspecified) | -23 | 15* | 0 | 0 | -3 | -4 | 9
COc1ccc(S(=O)(=O)Nc2ccc(F)cc2)cc1N(C)S(=O)(=O)c1ccc(Cl)cc1 | -1 | 17* | 1 | -11 | 10 | 4 | -2
CC(C)C[C@H](NC(=O)c1nc[nH]c1C(=O)NCc1ccc(CNC(=O)OC(C)(C)C)cc1)C(=O)OC(C)(C)C | 5 | 14* | 4 | -1 | -3 | 1 | 13*
O=C(CSc1nc2[nH]c(=O)cc(O)c2s1)Nc1cc(Cl)cc(Cl)c1 | -13 | 6 | 9 | 0 | -6 | 8 | .
CCn1c(C)c(/C=N/Nc2nc3ccccc3s2)c2ccccc21 | -26 | 4 | -2 | i | 0 | . | .
Cc1c(OCC(=O)N[C@@H](Cc2c[nH]c3ccccc23)C(=O)O)ccc2c1oc(=O)c1ccccc12 | -57 | 14* | 0 | -1 | 5 | 4 | 9
CCN=C1SC(CC(=O)Nc2ccccc2C(=O)OCC)C(=O)N1CC (stereo unspecified) | . | . | . | . | . | -15 | .
Cc1cccc(CC(=O)NCC2CCN(c3nccnc3C#N)CC2)c1 | . | . | . | . | . | -9 | .
Clc1cc(Cl)c2nc(Cl)sc2c1 | . | . | . | . | . | -6 | .
Cn1nnc2c(N3CC(C(=O)NCc4nc(-c5ccccc5)no4)C3)ncnc21 | . | . | . | . | . | -1 | .
O=C(O)CC1S/C(=N\N=C/C2CC=CCC2)NC1=O (stereo unspecified) | . | . | . | . | . | -9 | .
COc1ccc(C(=O)Oc2cccnc2)cc1 | -13 | 25* | 0 | i | 2 | -1 | 39*
NCC#CCN1CCCCC1 | . | . | . | . | . | -13 | .
CC(=O)NC1C(=O)N(CCN2CCOCC2)c2ccc(F)cc21 (stereo unspecified) | -7 | 12* | -1 | 2 | 4 | -1 | 45*
c1ccc(-c2ccc(-n3ccnc3)cc2)cc1 | -92 | 1 | 1 | -1 | 2 | 14 | .
COc1ccc(/C=N/NC(=O)Cn2nnc3ccccc32)cc1OC | -15 | 12* | 1 | 0 | 1 | . | 16*
NC(=O)CCn1c(C(=O)c2ccc(Cl)cc2)c2ccccc2[n+]1[O-] | -18 | 46* | -1 | -1 | -12 | -18 | 48*
SMILES | PrP UTR inh | SARS 3CLpro inh-1 | PfHsp40 yeast | BH1578 lux ind | PrPC TRFRET | SSB-PriA inh | SARS 3CLpro inh-2
Cc1cc(=O)oc2cc(NC(=O)c3ccccc3OC(F)F)ccc12 | -55 | 13* | 0 | 0 | 7 | -9 | -2
O=C(O)c1ccc2ncsc2c1 | 4 | 17* | -1 | 0 | 6 | 4 | 38*
COC(CNC(=O)C(=O)Nc1ccccc1C(F)(F)F)c1ccsc1 (stereo unspecified) | . | . | . | . | . | 4 | .
CCCS(=O)(=O)N1CCc2ccc(N)cc2C1 | . | . | . | . | . | 10 | .
CC(C)c1ccc(N(C(=O)c2csnn2)C(C(=O)NC2CCCC2)c2cccnc2)cc1 (stereo unspecified) | -4 | 15* | -1 | 2 | 0 | 0 | 20*
O=C(CN1C(=O)c2ccccc2C1=O)Oc1ccc(F)cc1 | . | 13* | . | . | . | . | 10
CCc1cccc(CC)c1N(COC)C(=O)Cn1nnc2ccccc21 | -19 | 12* | 1 | i | 4 | -8 | 13*
Cn1cnc2cc(OC(=O)c3ccccc3)ccc21 | -4 | 15* | -1 | -12 | 0 | -4 | 10
O=C(Cn1nnc(-c2ccccc2NC(=O)c2ccccc2F)n1)NCc1ccco1 | -6 | 12* | 0 | i | -9 | -5 | 1
O=C(N/N=C/c1ccncc1)c1cccc(S(=O)(=O)Nc2ccc(Cl)cc2)c1 | -3 | 62* | 2 | i | 6 | i | -1
Cc1cnc[nH]c1=O | . | . | . | . | . | -21 | .
O=C(Nc1cccc(C(F)(F)F)c1)c1cccnc1NCCO | -7 | 2 | -1 | 0 | 1 | -15 | .
CC(=O)Nc1ccc(C(=O)N2CC(Oc3nc4c(C)cccc4s3)C2)cc1 | . | . | . | . | . | -13 | .
COc1ccccc1CNC(=O)C(=O)NCCC(O)c1ccoc1 (stereo unspecified) | . | . | . | . | . | -18 | .
COc1cc(C2CC(c3cccs3)=NN2C(=O)CCl)ccc1OC(F)F (stereo unspecified) | -4 | 56* | 0 | i | 0 | -8 | 74*
COc1ccc(-c2cncnc2-c2ccc(OC)cc2O)cc1 | 15 | 0 | -2 | i | 1 | 2 | .
Cc1ccc(S(=O)(=O)N2CCN(S(=O)(=O)c3ccc4c(c3)OCCO4)CC2)cc1 | -24 | 12* | 0 | i | 4 | 0 | -3
O=C(Nc1cc(-n2ccc3ccccc32)ncn1)c1ccccc1Cl | . | . | . | . | . | -10 | .
CCOCC(=O)N1CCN(c2nccn2-c2ccc(C)cc2)CC1 | . | . | . | . | . | -2 | .
Cn1ccnc1S(=O)(=O)C1CCN(C(=O)c2ccsc2)CC1 | . | . | . | . | . | -8 | .
O=C(c1cncc(Br)c1)N1CCN(S(=O)(=O)c2ccccc2C(F)(F)F)CC1 | -22 | 17* | 0 | 0 | -8 | -9 | 12
CSc1cccc(NC(=O)Cc2ccccc2[N+](=O)[O-])c1 | -4 | 14* | -2 | -1 | -1 | -1 | 6
COCCOC(=O)/C(C#N)=C/c1cn(Cc2ccccc2)nc1-c1cccnc1 | -32 | 16* | 1 | i | -4 | 8 | 2
